Test results published in PubChem BioAssay (Tox21).
Inconclusive results are not listed. The source made the active and inactive calls. The call rests on the fitted dose curve; in most records, active means well fitted cell-killing curve with a large enough effect in the repeat runs (not every such curve was filed as active); inconclusive means weak or mixed curves, or effect the other way; inactive means no such curve, though single readings can be large or run the other way.

Assay: qHTS assay to identify small molecule antagonists of the estrogen related receptor signaling pathway with the pleiotropic PPARgamma coactivator (PGC) from Tox21 10K library - cell viability counter screen (AID 1224840); further: nearly all actives have a fitted effect of over 40% in size
Conditions: PGC/ERR reporter cells viability, CellTiter-Fluor, 17.5 h; series mostly up to 92.4 µM; viability change, negative = cytotoxic: at the top concentration
Excerpt: National Center for Advancing Translational Sciences [NCATS]
NIH Chemical Genomics Center [NCGC]
U.S. Environmental Protection Agency [EPA]
National Institutes of Environmental Health Sciences [NIEHS]
National Toxicology Program [NTP]
U.S. Food and Drug Administration [FDA]
Estrogen related receptors (ERRs), the first orphan nuclear receptors discovered, play an important role in the control of cellular energy metabolism. ERRs are required for high-energy production in response to the environmental challenges. The pleiotropic PPARgamma coactivator (PGC) is a major partner of ERR and a key regulator in energy homeostasis. Together they have been implicated in the etiology of metabolic disorders such as Type 2 diabetes and metabolic syndrome. ERR-alpha was also identified as an adverse marker for breast cancer progression; ERR-alpha-positive tumors have a poor prognosis. To screen and to identify environmental compounds that perturb the ERR and PGC/ERR signaling pathways could provide valuable information for potential therapeutic or preventive measures in the treatment of metabolic disease. To differentiate true PGC/ERR antagonists or agonist from cytotoxic substances, the assay is multiplexed with cell viability assay.
Tox21 Assay Protocol Summary:
The PGC/ERR cells were dispensed at 2,000 cells/5 ul/well in 1536-well white plates using a Multidrop dispenser. After the assay plates were incubated at a 37 C/5% CO2 incubator for 6 hours, 23 nL of compounds dissolved in DMSO, positive and negative controls or DMSO only was transferred to the assay plate by a pin tool. The plates were incubated at 37 C for 17.5 hours. 1 ul/well of CellTiter-Fluor reagent was added into the assay plates using a Flying Reagent Dispenser. After 30-minute incubation at 37 C/5% CO2, the fluorescence intensity in the plates was measured using a ViewLux plate reader.
On the % scale 0 is the no-effect control and ±100 the full control effect.

Structure (SMILES)	viability change, negative = cytotoxic
CN[C@@H]1[C@H](O)[C@H](NC)[C@H]2O[C@@]3(O)C(=O)C[C@@H](C)O[C@H]3O[C@@H]2[C@H]1O	0.729% [at 42.5 µM] (inactive)
C=C(C)C(=O)OC1CC(C)CC(C)(C)C1 (stereo not given)	5.72% (inactive)
CC(C)COC(=O)/C=C/c1ccccc1	9.52% (inactive)
CC(C)C(=O)c1ccccc1	-0.373% (inactive)
O=C(O)/C=C/c1ccccc1	6.75% (inactive)
CCCCCCCCCCCCCCCC(=O)NCCO	9.79% [at 42.5 µM] (inactive)
Cc1cc(C)cc([N+](=O)[O-])c1	-4.32% (inactive)
Cn1c(=O)c2c(ncn2CC2OCCO2)n(C)c1=O	18.8% [at 42.5 µM] (inactive)
CO/N=C(/C(=O)N[C@@H]1C(=O)N2C(C(=O)O)=C(Cn3nnc(C)n3)CS[C@H]12)c1csc(N)n1	2.55% [at 42.5 µM] (inactive)
CC(C)(C)NCCO	2.14% (inactive)
Cc1ccc(S(=O)(=O)NC(=O)NC2CCCCCCC2)cc1	4.8% [at 42.5 µM] (inactive)
C=COCCOCCOC=C	0.169% (inactive)
COc1ccc(NS(=O)(=O)c2ccc(N)cc2)nn1	5.86% [at 42.5 µM] (inactive)
CCC(CO)CO	-0.013% (inactive)
CCCCCCCCOC(C)=O	7.54% (inactive)
CC(=O)OCCCc1ccccc1	-1.68% (inactive)
Nc1ccnc(=O)[nH]1	5.42% (inactive)
CC(C)C(=O)Nc1cccc(C(F)(F)F)c1	-3.89% [at 42.5 µM] (inactive)
COCCOCCOCCOC	2.42% (inactive)
CCOC(=O)C(=O)c1csc(NC=O)n1	1.77% [at 42.5 µM] (inactive)

Structure (SMILES)	viability change, negative = cytotoxic
Cc1cc(O)c2c(c1)C(=O)c1cccc(O)c1C2=O	-10.5% [at 42.5 µM] (inactive)
CC(=O)c1ccc(OCC(=O)N2CCCCC2)cc1	7.35% [at 42.5 µM] (inactive)
CCC(=O)OCCC(C)CCC=C(C)C (stereo not given)	-0.221% (inactive)
CCC1COC(=O)O1 (stereo not given)	9.67% (inactive)
O=S(=O)(O)CCO	4.97% (inactive)
C=CCCCCCCCCCCC	1.26% [at 8.39 µM] (inactive)
CC(=O)c1ccc2c(c1)CCCC2	-2.17% (inactive)
CC(=O)N1CCN(c2ccc(O)cc2)CC1	-2.77% [at 42.5 µM] (inactive)
O=CO	-0.178% [at 8.39 µM] (inactive)
Nc1c(NC/C=C\COc2cc(CN3CCCCC3)ccn2)c(=O)c1=O	8.26% [at 19 µM] (inactive)
CCCCC(CC)COC(=O)c1ccccc1 (stereo not given)	-0.602% (inactive)
CCOC(=O)CC(CC(=O)OCC)(OC(C)=O)C(=O)OCC	-2.1% (inactive)
CCCCCCCC[Si](OCC)(OCC)OCC	5.49% (inactive)
Cc1oc(=O)oc1CN1CCN(c2cc3c(cc2F)c(=O)c(C(=O)O)c2n3C(C)S2)CC1 (stereo not given)	5.41% [at 42.5 µM] (inactive)
CC(C)(c1ccc(Oc2ccc3c(c2)C(=O)OC3=O)cc1)c1ccc(Oc2ccc3c(c2)C(=O)OC3=O)cc1	-0.831% (inactive)
O=S(=O)(O)c1cc(O)ccc1O	10.2% (inactive)
Nc1ccc(C(=O)OCC(O)CO)cc1 (stereo not given)	3.87% [at 42.5 µM] (inactive)
CC(=O)N(CC(O)CO)c1c(I)c(C(=O)NCC(O)CO)c(I)c(C(=O)NCC(O)CO)c1I (stereo not given)	13.8% [at 42.5 µM] (inactive)
CC(C)(CO)[C@@H](O)C(=O)NCCCO	12.4% [at 42.5 µM] (inactive)
CCCCCCCCCCCCOC(C)=O	-1.91% (inactive)
